This note sets out measurements from PubChem BioAssay AID1259397 (Fisher Drug Discovery Resource Center, 2018).

Values joined by “and” are separate entries in the source; they are usually repeats but may differ in a detail not shown here. Equal values may be shown once. Screen size: about 130,000 compounds; about 230 (0.18%) were called active.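 Rule for the calls: active = inhibition of cGAS enzyme activity at or above 60%; inactive = the rest.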 The entries come from a sample that favours actives as a whole.

The target in the test is Cyclic GMP-AMP synthase (Mus musculus) (UniProt Q8C6L5). Briefly: inhibitors of Mus musculus cyclic GMP-AMP synthase, initial high-throughput assay, cell-free, RapidFire MS (AID 1259397).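 Note: enzyme stimulated by 45 bp dsDNA with ATP and GTP substrates; cGAMP share of summed cGAMP plus half ATP and half GTP signals.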 To be noted: recombinant mouse cGAS, cGAMP by RapidFire MS; at 12.5 µM; active compounds read high.
Cyclic GMP-AMP synthase (Mus musculus), sequence (Q8C6L5 whole entry, looked up): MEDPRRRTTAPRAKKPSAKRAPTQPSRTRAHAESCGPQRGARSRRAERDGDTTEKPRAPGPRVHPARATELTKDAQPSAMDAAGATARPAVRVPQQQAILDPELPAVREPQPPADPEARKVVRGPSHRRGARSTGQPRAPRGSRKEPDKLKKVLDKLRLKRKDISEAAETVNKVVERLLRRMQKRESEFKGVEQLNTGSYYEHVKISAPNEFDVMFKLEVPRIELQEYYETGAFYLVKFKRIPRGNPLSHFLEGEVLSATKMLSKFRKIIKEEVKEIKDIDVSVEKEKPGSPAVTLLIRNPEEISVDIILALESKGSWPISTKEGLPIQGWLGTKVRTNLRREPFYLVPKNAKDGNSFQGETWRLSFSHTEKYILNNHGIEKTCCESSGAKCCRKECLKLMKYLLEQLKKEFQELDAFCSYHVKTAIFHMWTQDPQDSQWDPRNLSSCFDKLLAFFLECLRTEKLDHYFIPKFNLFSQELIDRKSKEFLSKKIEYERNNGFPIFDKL
For `CC1=C(C(=O)N2CCC(N3CCC(C(=O)NCC4CCCO4)CC3)CC2)OCCO1` (centres undefined), the inhibition (in general, the change of the read-out against control, counted positive when it falls) is -2.1% (inactive).
On to `Cc1cc(-n2cnnc2)ncc1-c1ccc(O)cc1`, for which the inhibition is -7.05% (inactive).
As for `O=C(NCC1(c2ccc(F)cc2)CCCC1)C1CCN(C(=O)C2CC2)CC1`, the inhibition was 0.199% (inactive).
On to `CCC(C(=O)N1CC=CCC1)n1cc(C(C)=O)c2ccccc21` (centres undefined), for which the inhibition was -14.3% (inactive).
As for `O=C(O)c1cc(-c2ccccc2)nn1-c1ccc(Cl)cc1`, the inhibition is -1.5% (inactive).
Next, `CC1C(=O)SC2(CCCCC2)N1c1ccc(Cl)cc1` (centres undefined): -10.1% (inactive); `O=C(CN1C(=O)NC2(CCCC2)C1=O)N1CCN(C(=O)c2cccs2)CC1`: -1.67% (inactive); `COc1cc(C=C2SC(=S)NC2=O)cc(Br)c1O`: 12% (inactive).
Take `CN(Cc1cn[nH]c1-c1ccc(F)cc1)C(=O)Cc1c[nH]c2ccccc12`: the inhibition is -11.3% (inactive).
Next, `CC(C(=O)N1CCCC1)N1CCOC(CN(C)C)C1` (centres undefined): -1.48% (inactive); `CC(Nc1cccc(Br)c1)N1C(=O)CCC1=O` (centres undefined): -5.36% (inactive); `O=C(CCOc1ccccc1)N1CC(c2ccncc2)C1`: -7.26% (inactive).
In the case of `CN1CCN(c2ccc(NC(=O)c3cccs3)c(C(F)(F)F)c2)CC1`, the inhibition is -17.2% (inactive).
As for `CCC(CC)S(=O)(=O)NC(=O)c1c(C)nn(CC)c1Cl`, the inhibition was -36.3% (inactive).
Consider `COC(=O)NC(C)C(=O)NCc1cccnc1Oc1c(C)cccc1C` (centres undefined), for which the inhibition is -19.5% (inactive).
As for `CC(C)(C)SCCNC(=O)CN(c1ccc(Cl)cc1Cl)S(=O)(=O)c1ccccc1`, the inhibition was -1.39% (inactive).
As for `COc1cccc(N2C[C@@H]3C[C@@H](c4cccs4)N4CCC[C@@]34C2=O)c1`, the inhibition was -6.87% (inactive).
With `CC(C)Nc1ncc(C(=O)N(Cc2ccco2)C(C)C(C)C)cn1` (centres undefined), the inhibition is -1.04% (inactive).
As for `NC(=O)Cn1nnc(-c2ccccc2Br)n1`, the inhibition was -12.5% (inactive).
As to `COC(=O)C[C@H]1[C@]2(C)C[C@@]34OC5(C)OC6(C(OC(C)=O)[C@@]3(OC(C)=O)[C@H]2OC(C)=O)C2CC(=O)O[C@@H](c3ccoc3)[C@]2(C)CCC6(O5)[C@]14C` (some centres undefined), the inhibition was 1.62% (inactive).
In the case of `O=C(Cn1ccc(=O)c2ccccc21)Nc1cc(Cl)ccc1C(=O)N1CCCC1`, the inhibition was -4.35% (inactive).
On to `Cc1ccccc1NC(=O)Cn1cc(S(=O)(=O)c2ccc(F)cc2)c(=O)c2cc3c(cc21)OCO3`, for which the inhibition was -8.2% (inactive).
Take `Cc1ccc(NC(=O)Cc2nc(-c3ccc4c(c3)CCO4)cs2)c(C)c1`: the inhibition was 4.73% (inactive).
Regarding `Cc1ccc(NS(=O)(=O)c2ccccc2C(F)(F)F)cc1C`, the inhibition is -9.68% (inactive).
Take `CC(C)c1ccc2c(c1)CCCN2C(=O)CSC1CCS(=O)(=O)C1` (centres undefined): the inhibition is -7.34% (inactive).
On to `CCOc1ccc(Cl)cc1S(=O)(=O)N1CCN(CCO)CC1`, for which the inhibition was -1.81% (inactive).
As to `CCC1=NOC(C(=O)NCCn2c(C)cc(C)nc2=O)C1` (centres undefined), the inhibition is 0.535% (inactive).
Next, `COc1ccccc1-c1n[nH]c(=S)n1-c1ccc(C)cc1`: -2.19% (inactive).
`CC(N)=C(C#N)C(=O)COC(=O)C12CC3CC(CC(Br)(C3)C1)C2`: the inhibition was -14% (inactive).
Then `CS(=O)(=O)c1ccc(CN2CCN3C(C(=O)N4CCOCC4)=COC3=NC2=O)cc1`, with 62.5% (active); and `Cc1c(C(=O)NCc2cccc([N+](=O)[O-])c2)sc(=O)n1CCc1ccccc1`, with -3.1% (inactive).
As for `CCN(Cc1ccccc1)C(=O)COC(=O)c1cccc(O)c1`, the inhibition was 5.18% (inactive).
Turning to `CCOCC(O)CN1CCN(C(=O)Cn2ccccc2=O)CC1` (centres undefined), the inhibition is -5.1% (inactive).
Consider `Cc1ccc(-c2nc(CCNC(=O)c3cccc(C)c3)cs2)cc1`, for which the inhibition is 5.19% (inactive).
As to `CCCCOC1CC(N(C)Cc2ccc(S(=O)(=O)N(C)C)o2)C1(C)C` (centres undefined), the inhibition was -31.6% (inactive).
With `COc1cc(CNC(C)(C)CO)ccc1OCC(=O)Nc1ccc(C)cc1`, the inhibition was -4.89% (inactive).
Consider `CN1C(=O)Cc2cc(-c3csc(CCN4CCCCC4)n3)ccc21`, for which the inhibition is -45.7% (inactive).
`CCN(CCn1cccn1)C(=O)CC1C(=O)NCCN1C1Cc2ccccc2C1` (centres undefined): the inhibition is 3.93% (inactive) and -3.95% (inactive).
`CCOc1ccc2c(c1)C(C)CC(C)(C)N2C(=O)C1CCN(C(=O)C2CC2)CC1` (centres undefined): the inhibition was -7.85% (inactive).
For `C#CC(CC)(CC)NC(=O)c1ccc(S(C)(=O)=O)cc1`, the inhibition was 1.64% (inactive).
As to `Cc1noc(C)c1C(=O)N1CCC1(C)C(=O)NS(=O)(=O)c1ccc(C#N)cc1` (centres undefined), the inhibition was -9.56% (inactive).
Next, `Cn1c(=O)c2c(nc(CN3CCCCC3)n2Cc2cccc3ccccc23)n(C)c1=O`: -3.06% (inactive).
Then `CCc1ccc2oc3c(c(=O)c2c1)C(c1cccc([N+](=O)[O-])c1)N(c1cc(C)on1)C3=O` (centres undefined), with -10.5% (inactive).
`Cc1ccc(NC(=O)C(C)N2CCCC(C(F)(F)F)C2)cc1` (centres undefined): the inhibition is -5.21% (inactive).
Consider `CS(=O)(=O)Cc1nc(-c2cc3c(cc2F)NC(=O)CC3)cs1`, for which the inhibition is -12.8% (inactive).
On to `COC(=O)CCC(=O)N1CCCC(C(=O)c2ccc(-c3ccccc3)cc2)C1` (centres undefined), for which the inhibition is -2.49% (inactive).
In the case of `Cc1nc(-c2cccs2)sc1C(=O)OCc1cc(=O)n2c(C)csc2n1`, the inhibition was 17.2% (inactive).
For `CC(C)CCN(CCC#N)Cc1ncc(Cl)n1C`, the inhibition is -8.32% (inactive).
For the molecule `CC(CC(=O)Nc1ccc(F)cc1)n1cncn1` (centres undefined), the inhibition was -11% (inactive).
Consider `CCO[C@H]1COC[C@@H]1NCC(=O)Nc1ccc(Cl)c(OC)c1`, for which the inhibition was -5.39% (inactive).
On to `CC(Cn1ccnc1)NS(=O)(=O)c1ccccc1` (centres undefined), for which the inhibition is -2.43% (inactive).
For the molecule `CCNC(=O)C1(C)CCN(Cc2ccc(C(=O)OCC)o2)C1` (centres undefined), the inhibition is -5.82% (inactive).
In the case of `Cc1ccsc1C(CNC(=O)c1cnn2ccn(C)c12)N(C)C` (centres undefined), the inhibition was -20.4% (inactive).
Next, `COC(=O)Cn1nc([N+](=O)[O-])n(CC(=O)OC)c1=O`: -9.81% (inactive).
Next, `COc1ccc(CC(=O)OCc2cc(-c3ccc4c(c3)OCO4)on2)cc1OC`: -7.02% (inactive).
In the case of `NC(=O)c1cc(NC(=O)N2CCCCCC2c2ccco2)ccc1F` (centres undefined), the inhibition was -5.95% (inactive).
For `CC(CCS(C)=O)NC(=O)Nc1ncc(-c2ccccc2)s1` (centres undefined), the inhibition is -2.71% (inactive).
Then `CCC(c1nnc(SC(C)C(N)=O)n1Cc1ccccc1)N(C)C` (centres undefined), with -4.22% (inactive).
`CCN(CC(=O)NC(C)(C)C)c1cc(Cl)nc(N)n1`: the inhibition is -6.72% (inactive).
